Measurements from PubChem BioAssay (NCI).
About 83,000 compounds went through this panel and 20% of them were active in at least one assay; those are over-represented in the sample as a whole.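 Values shown are percent growth following 48 h exposure of cells in 96-well plates to a single concentration of compound; below 10 was considered active.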 Calls of active or inactive are those of the source.

Tests used:
Assay in all cases: NCI-60 one-dose screen, 48 h (100 = growth as untreated, 0 = no growth, -100 = all killed)
[1] = system: DU-145 prostate; conditions: 10 µM
[2] = system: K-562 leukemia; conditions: 10 µM
[3] = system: MALME-3M melanoma; conditions: 10 µM
[4] = system: MDA-MB-231 breast; conditions: 10 µM
[5] = system: RXF 393 renal; conditions: 10 µM
[6] = system: SF-268 CNS; conditions: 10 µM
[7] = system: SF-295 CNS; conditions: 10 µM
[8] = system: SF-539 CNS; conditions: 10 µM
[9] = system: UACC-257 melanoma; conditions: 10 µM
[10] = system: M14 melanoma; conditions: 10 µM
[11] = system: HCT-15 colon; conditions: 10 µM
[12] = system: HT29 colon; conditions: 10 µM
[13] = system: SNB-75 CNS; conditions: 10 µM
[14] = system: U251 CNS; conditions: 10 µM
[15] = system: PC-3 prostate; conditions: 10 µM
[16] = system: SK-MEL-5 melanoma; conditions: 10 µM
[17] = system: LOX IMVI melanoma; conditions: 10 µM
[18] = system: UACC-62 melanoma; conditions: 10 µM unless noted
[19] = system: SK-MEL-28 melanoma; conditions: 10 µM
[20] = system: SNB-19 CNS; conditions: 10 µM

Measured: growth

Nc1nc(OCc2ccccc2)c2[nH]cnc2n1
inactive: [1] 99.2% | [2] 80.4% | [3] 98.3% | [4] 97.9% | [5] 98.8% | [6] 109% | [7] 96.8% | [8] 89.7% | [9] 97.8% | [10] 90.6% | [11] 63.7% | [12] 105% | [14] 100% | [15] 84.4% | [16] 94% | [17] 83.1%
active: [13] 8.69%

O=C1Cc2cc(O)ccc2O1
inactive: [1] 118% | [2] 96.6% | [3] 92.5% | [4] 106% | [5] 114% | [6] 106% | [7] 160% | [8] 101% | [9] 103% | [10] 98.9% | [11] 117% | [12] 104% | [13] 86% | [14] 103% | [15] 107% | [16] 101% | [18] 101% | [17] 83.1% | [19] 108%

CSC(=N\N=C\c1ccc(N(C)C)cc1)/N=C/N(C)C
inactive: [1] 117% | [2] 111% | [3] 104% | [4] 106% | [5] 95.1% | [6] 111% | [7] 84.6% | [8] 96% | [9] 100% | [10] 104% | [11] 96.1% | [12] 113% | [13] 102% | [20] 100% | [15] 106% | [16] 101% | [18] 112% | [19] 111%

N#Cc1ccc(OC(=O)Nc2ccc(Cl)c(Cl)c2)cc1
inactive: [1] 72.3% | [2] 44% | [3] 72.9% | [4] 93% | [5] 91.5% | [6] 94.4% | [7] 41.4% | [8] 91.5% | [9] 86.2% | [10] 76.6% | [11] 53.6% | [12] 63.4% | [13] 93.2% | [20] 87% | [15] 36.2% | [16] 81.5% | [18] 65.7% | [19] 94.1%

CCCCC(O)c1ccccc1 (stereo unspecified)
inactive: [1] 108% | [2] 94% | [3] 102% | [4] 116% | [5] 107% | [6] 98.6% | [7] 104% | [8] 106% | [9] 101% | [10] 109% | [11] 102% | [13] 92.2% | [20] 110% | [14] 98.4% | [15] 97.9% | [18] 108% | [17] 96.4% | [19] 119%
active: [12] -11.4%

COC(=O)Nc1cccc(Cl)c1OC
inactive: [1] 114% | [2] 113% | [3] 106% | [4] 124% | [5] 90% | [6] 107% | [7] 81.8% | [8] 98.2% | [9] 103% | [10] 110% | [11] 96.4% | [12] 111% | [13] 99% | [20] 112% | [15] 103% | [16] 100% | [18] 111% | [19] 114%

Cn1cnc2nc(Cl)nc(Cl)c21
active: [1] -24% | [8] 2.85% | [10] -15.6% | [12] -29.9%
inactive: [2] 25.5% | [3] 55.6% | [4] 20.9% | [5] 30.6% | [6] 22.1% | [7] 16.3% | [9] 60% | [11] 31.7% | [13] 47.9% | [14] 14.2% | [15] 25.1% | [16] 16% | [18] 54.9% | [17] 18.1% | [19] 65.1%

OCc1cccc2ccccc12
inactive: [1] 108% | [2] 99.3% | [3] 132% | [4] 112% | [5] 146% | [6] 107% | [7] 117% | [8] 95.7% | [9] 109% | [10] 110% | [11] 101% | [12] 114% | [13] 86.3% | [20] 113% | [14] 108% | [16] 118% | [18] 112%

CC1CC(O)CC(C)(C)C1 (stereo unspecified)
inactive: [1] 101% | [2] 110% | [3] 97.4% | [4] 105% | [5] 115% | [6] 91.9% | [7] 98.7% | [8] 95.2% | [9] 97.8% | [10] 108% | [11] 100% | [12] 99.9% | [13] 94% | [14] 101% | [15] 94.8% | [16] 104% | [18] 92.4% | [17] 102% | [19] 112%

CC(=O)Nc1c(C)cc(C)cc1C
inactive: [1] 101% | [2] 96.3% | [3] 102% | [4] 114% | [5] 113% | [6] 95.4% | [7] 94.3% | [8] 103% | [9] 104% | [10] 101% | [11] 102% | [12] 119% | [13] 89.2% | [14] 99.3% | [15] 103% | [16] 100% | [18] 107% | [19] 112%

Cc1cc(Cc2cc(C)c(N)cc2N)c(N)cc1N
inactive: [1] 105% | [2] 101% | [3] 95.2% | [4] 83.9% | [5] 103% | [6] 90.9% | [7] 104% | [8] 103% | [9] 85.3% | [10] 101% | [11] 103% | [12] 95.9% | [13] 91.4% | [14] 88.9% | [15] 85.4% | [16] 91.9% | [18] 95.5% | [17] 87.3% | [19] 112%

COc1ccc(Oc2c(I)cc(CC(NC(C)=O)C(=O)O)cc2I)cc1 (stereo unspecified)
inactive: [1] 107% | [2] 63.9% | [3] 88.4% | [4] 78.8% | [5] 88.6% | [6] 91.7% | [7] 62.3% | [8] 111% | [9] 83.8% | [10] 80.8% | [11] 96.6% | [12] 85.2% | [13] 87.1% | [14] 86.5% | [15] 69.5% | [16] 60.7% | [18] 73.5% | [17] 70% | [19] 103%

Cc1cc(=O)n(-c2ccc(F)cc2)[nH]1
inactive: [1] 109% | [2] 99.1% | [3] 102% | [4] 105% | [5] 93.5% | [6] 101% | [7] 86.8% | [8] 90.8% | [9] 103% | [10] 108% | [11] 89.6% | [12] 105% | [13] 88.5% | [20] 103% | [15] 90% | [16] 97.5% | [18] 101% | [19] 119%

Cc1cc(C)c(CC(=O)O)c(C)c1
inactive: [1] 101% | [2] 95.2% | [3] 97.8% | [4] 120% | [5] 123% | [6] 98.6% | [7] 102% | [8] 108% | [9] 106% | [10] 98.9% | [11] 100% | [12] 99.4% | [13] 93.2% | [14] 103% | [15] 103% | [16] 101% | [18] 108% | [17] 96.5%

NC(C(=O)O)c1ccc([N+](=O)[O-])cc1 (stereo unspecified)
inactive: [1] 109% | [2] 113% | [3] 121% | [4] 90.2% | [5] 118% | [6] 105% | [7] 104% | [8] 89.3% | [9] 111% | [10] 99% | [11] 95.7% | [12] 149% | [13] 78.9% | [20] 99.6% | [14] 115% | [16] 105% | [18] 97.3% | [17] 101% | [19] 101%

N#C/C(=C\c1cc(O)c(O)c(O)c1)C(N)=O
active: [13] -17.7%
inactive: [1] 93.6% | [2] 71.9% | [3] 115% | [4] 102% | [5] 99.6% | [6] 107% | [7] 87.7% | [8] 94% | [9] 105% | [10] 92.2% | [11] 88.6% | [12] 103% | [14] 93% | [15] 46.5% | [16] 101% | [18] 98.1% | [17] 92.3%

O=C(O)C(O)c1ccccc1 (stereo unspecified)
inactive: [1] 106% | [2] 111% | [3] 99.9% | [4] 107% | [5] 102% | [6] 98.8% | [7] 107% | [8] 94% | [9] 102% | [10] 97.8% | [11] 113% | [12] 115% | [13] 94.8% | [14] 103% | [15] 97.3% | [16] 101% | [18] 107% | [17] 94.2% | [19] 107%

O=C(O)[C@@H]1[C@H]2C[C@H]3c4[nH]c5ccccc5c4CCN3C[C@@H]2CC[C@@H]1O
inactive: [1] 106% | [2] 129% | [3] 66.1% | [4] 108% | [5] 111% | [6] 107% | [7] 99.2% | [8] 108% | [9] 105% | [10] 91.5% | [11] 106% | [12] 103% | [13] 88.4% | [20] 111% | [14] 114% | [16] 111% | [18] 99.4% | [17] 103% | [19] 120%
